# KKLEB tox = CF airway cell cytotoxicity counter-screen | KKLEB CF airway cells viability, ATPlite luminescence, overnight; active compounds read low; cells stimulated with P. aeruginosa culture filtrate | 360,000 tested, 0.36% active | activity change (cytotoxicity), % at 5 µM;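 active = corrected activity change at or below -50% at 5 µM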
# hiPSC survival = enhancers of human iPSC single-cell survival. hiPSC single-cell survival, ATPlite luminescence; 100% = ROCK inhibitor wells, 0% = DMSO. survival enhancement, % at 20 µM. 360,000 tested, 0.044% active; in the data active = survival enhancement above about 18%;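 note: cells exposed to compounds for 16 hours before the ATP read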
# CF NFkB block = blocks PAF-induced NF-kB reporter in cystic fibrosis cells; KKLEB NF-kB-GFP reporter, GFP fluorescence overnight; inhibition, % at 5 µM; 360,000 tested, 0.86% active; AID 588850;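 active = at least 50% inhibition at 5 µM, scaled per plate between neutral and stimulator controls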;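 note: PAF is a Pseudomonas aeruginosa culture filtrate used as stimulus; plate controls were PAF-stimulated DMSO wells for no effect and unstimulated DMSO wells for full effect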
# HIF-2a block = HIF-2a inhibition. 786-0 RCC cells HIF-2a reporter, luciferase luminescence, overnight. AID 624352. 360,000 tested, 0.72% active. inhibition, % at 18.8 µM;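 active = inhibition of the luminescence signal of 40% or more relative to plate controls, in a single-dose primary screen at 18.75 µM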
# TWEAK-Fn14 inh = TWEAK-Fn14 signaling inhibition; TWEAK-stimulated Fn14 reporter cells, luciferase luminescence, 8 h; inhibition, % at 10 µM; 360,000 tested, 2% active; in the data active = inhibition above about 50%
# LGR2 antag = Drosophila LGR2 receptor signaling inhibition; HEK293 LGR2, CRE-luciferase, bursicon-stimulated, 4 h; inhibition, % at 9.99 µM; 380,000 tested, 0.35% active;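 active = drop in luminescence signal, shown as inhibition above about 50% in the replicate tests, limit read from the data, passing the limit was not always enough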;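 note: agonist challenge used bursicon conditioned medium at about half maximal strength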
# The depositor's hits bear a star; . = no result shown. Sampled rows, rich in hits. Any-hit rate of the full collection: about 2.3%.
SMILES,KKLEB tox,hiPSC survival,CF NFkB block,HIF-2a block,TWEAK-Fn14 inh,LGR2 antag
O=C(C[C@@H]1C=C[C@@H](NC(=O)c2ccccc2)[C@H](CO)O1)NCc1ccncn1,.,.,.,.,.,1
C/C(=N\NC(=O)C(c1ccccc1)c1ccccc1)c1ccccn1,-9,-2,15,34,57*,25
COCCNC(=O)C[C@H]1CC[C@H](NC(=O)NC2CCCC2)[C@@H](CO)O1,.,.,.,.,.,1
CO[C@H](CN(C)S(=O)(=O)c1ccccc1)[C@@H](C)CN(Cc1ccccc1Cl)[C@@H](C)CO,.,.,.,.,.,-15
O=C(Nc1sc2c(c1C(=O)O)CCCCC2)c1cccs1,3,-1,-6,-219,53*,-32
CC(=O)OCC1OC(n2cc(F)c(=O)[nH]c2=O)C(OC(C)=O)C1OC(C)=O (stereo not drawn),6,0,-1,5,15,3
CCCCOC(=O)C1=C(C)N(C)C(=O)NC1c1cc2c(cc1Br)OCO2 (stereo not drawn),-7,-1,7,22,9,-1
O=C([C@@H]1[C@@H](CO)[C@@H]2Cn3c(ccc(C4=CCCC4)c3=O)[C@@H]2N1CC1CC1)N1CCCCC1,.,.,.,.,.,1
CO[C@@H]1CN(C)C(=O)c2cc(NC(C)=O)ccc2OC[C@H](C)N(Cc2ccccc2C(=O)O)C[C@H]1C,.,.,.,.,.,-12
C[C@H]1CN([C@@H](C)CO)C(=O)c2cc(C3=CCCC3)cnc2O[C@H]1CN(C)C(=O)CN(C)C,.,.,.,.,.,4
CC1CCc2c(sc3nc(SCC(=O)O)n(-c4ccccc4)c(=O)c23)C1 (stereo not drawn),8,0,-10,6,89*,16
CCS(=O)(=O)N1CCC(C(=O)Oc2ccc(Br)cc2)CC1,0,0,-10,11,79*,-7
N#Cc1c([N+](=O)[O-])cc([N+](=O)[O-])cc1S(=O)(=O)Cc1ccccc1,-62*,6,82*,94*,43,7
COCC(=O)NC[C@H]1N[C@H](CO)[C@H]1c1ccc(C2=CCCC2)cc1,.,.,.,.,.,1
COc1cccc2sc3cc(C#Cc4ccccn4)ccc3c(=O)c12,6,-1,-38,-209,-21,-73
CN1CCN(c2ccc(-c3cccc(NC(=O)COc4ccc(Cl)cc4Cl)c3)nn2)CC1,-58*,-1,10,-67,63*,-27
O=C(CN1C(=O)CSc2ccc(S(=O)(=O)N3CCOCC3)cc21)NCCc1ccccc1,1,2,22,2,97*,4
Cc1ccc(NC(=O)C2CCN(S(=O)(=O)c3cc([N+](=O)[O-])ccc3Cl)CC2)nc1,-6,0,18,-18,25,30
C[C@@H]1CN([C@@H](C)CO)C(=O)c2cc(NC(=O)CCCN(C)C)ccc2O[C@@H]1CN(C)C(=O)Nc1ccc2c(c1)OCO2,.,.,.,.,.,-22
COc1cccc2c1C(=O)c1c(O)c3c(c(O)c1C2=O)C[C@@](O)(C(=O)CO)C[C@@H]3O[C@H]1C[C@H](N)[C@@H](O)[C@H](C)O1,-54*,-5,70*,4,88*,.
CN1C/C(=C/c2cccnc2)C(=O)/C(=C/c2cccnc2)C1,1,24*,57*,33,65*,4
COc1ccc(Oc2cn[nH]c2-c2ccc(O)cc2O)cc1,-3,-1,14,-7,13,.
CN1/C(=C\C(=O)c2ccco2)C(C)(C)c2ccccc21,-34,-2,2,-19,61*,25
CCOC(=O)C1CCCN(C(=O)Cn2cccc2C(=O)c2ccccc2)C1 (stereo not drawn),-10,3,13,-5,99*,.
COc1cc([N+](=O)[O-])cc(/C=N/NC(=O)c2ccc(NC(=O)c3ccc(C)cc3)cc2)c1O,-75*,-1,82*,28,70*,28
Cc1ccc2nc(-c3ccc(NC(=S)NC4CC(C)(C)NC(C)(C)C4)cc3)sc2c1,-44,-3,38,-195,27,62*
CC(/C=N/NC(=O)c1cc(-c2ccncc2)nc2ccccc12)=C\c1ccco1,-36,1,49,25,13,-1
COc1ccc(/C=N/Nc2ccc(C(=O)O)cc2)cc1Br,4,0,-5,34,93*,80*
C[C@H](CO)N1C[C@H](C)[C@H](CN(C)C(=O)Nc2ccc(C(F)(F)F)cc2)Oc2ccc(NS(=O)(=O)c3ccc(Cl)cc3)cc2C1=O,.,.,.,.,.,9
